Screen size: about 3,300 compounds; about 50 (2%) were called active.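 How the source made its calls: active means concentration giving half-maximal inhibition at or below 20 micromolar; inactive means half-maximal concentration above 20 micromolar, or not dose tested.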 Not all results are given here. Potency and affinity values are given separately.

Usually inhibition stands for the relative decrease from the control value, in per cent.

The nature of the assay: Jurkat cell viability reduction – Jurkat E6.1, NIH starter set, primary screen (AID 364).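 Further: 100% = cells treated with 4 µM doxorubicin.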 The conditions noted are these: Jurkat E6.1 viability, ATP luminescence, 48 h; at 4 µM; active compounds read high.
For the molecule `COCCNc1oc(-c2ccc(Cl)cc2)nc1C#N`, the inhibition is 2.9% (inactive). With `CCN(CC)CCCN1C(=O)C(=O)/C(=C(/O)c2ccc(C)cc2)C1c1ccccn1` (configuration not stated) the figure was -5.6% (inactive); with `CCCNc1ncnc2c1cnn2-c1ccc(OC)cc1`, -3.3% (inactive). For the molecule `CCOc1ccc(CC2CC(=O)NC2=O)cc1` (configuration not stated), the inhibition was -9.7% (inactive). The result for `Cc1cn([C@H]2C=C[C@@H](CO)O2)c(=O)[nH]c1=O` reads -6.6% (inactive); that for `Cc1cn([C@H]2C[C@H](N=[N+]=[N-])[C@@H](CO)O2)c(=O)[nH]c1=O`, 0.1% (inactive). On to `Cn1cc(C(=O)NCN2CCCCC2)c2ccccc21`, for which the inhibition was -0.4% (inactive). For the molecule `CC(C)c1nc(NCC2CCCO2)c(C#N)c2c1COC(C)(C)C2` (configuration not stated), the inhibition is 9.3% (inactive). The result for `Nc1nnnn1/N=C/c1ccco1` reads 8% (inactive); that for `CCc1nc(N2CCCC2)c(C#N)c2c1CCCC2`, 2.4% (inactive). The result for `COc1ccc(Nc2oc(-c3cccs3)nc2C#N)cc1` reads 9.1% (inactive); that for `O=C1CCCN1c1ccc(S(=O)(=O)NCc2ccco2)cc1`, 7.4% (inactive); that for `COc1ccc(N2CC(=O)N(c3ccc(OC)c(OC)c3)CC2=O)cc1OC`, -0.2% (inactive). With `NC(=O)c1cc(-c2ccccc2)nc(Oc2ccccc2)n1` the figure was 16.2% (inactive); with `CC(C)Oc1ccc(/C(O)=C2/C(=O)C(=O)N(CCN3CCOCC3)C2c2ccccc2)cc1` (configuration not stated), -8.3% (inactive); with `CCOc1cc(CN2CCOCC2)cc(C(C)=O)c1`, 3.2% (inactive). On to `Cn1c(N)c(C#N)c(C#N)c1-c1ccccc1`, for which the inhibition is -0.9% (inactive).

Turning to `CCCCCOC(=O)Cc1c(C)nc(-c2ccccc2)[nH]c1=O`, the inhibition is 3.9% (inactive). With `COc1ccc(C(=O)CCN2CCCCCC2)cc1` the figure was -4.7% (inactive); with `COc1ccc(C(O)C(CN2CCOCC2)c2ccccc2)cc1` (configuration not stated), -2.1% (inactive). With `C=C(C)CSC1=C(C#N)C(c2ccsc2)CC(=O)N1` (configuration not stated) the figure was 8.6% (inactive); with `CCCCCCSC1=C(C#N)C(c2ccccc2)CC(=O)N1` (configuration not stated), -7% (inactive). With `CN1C2C=C3C(C#N)=C(N)C(C#N)(C#N)[C@@H](c4ccc(Cl)cc4)[C@@H]3C1CC2` (some centres not stated) the figure was 1.6% (inactive); with `CCOc1cccc(C2C(C#N)=C(N)Oc3cc(C)oc(=O)c32)c1OCC` (configuration not stated), -9.9% (inactive); with `O=C(NCc1cccnc1)NC(C(F)(F)F)C(F)(F)F`, -8.9% (inactive). Take `CCC(NC(=O)Nc1nccs1)(C(F)(F)F)C(F)(F)F`: the inhibition was -5% (inactive). The result for `O=C(NCC(F)(F)F)Nc1nnc(C(F)(F)F)s1` reads -6.7% (inactive); that for `CC(NC(=O)Nc1nccs1)(C(F)(F)F)C(F)(F)F`, -6.2% (inactive); that for `CCSc1nnc(NC(=O)NC(CC)(C(F)(F)F)C(F)(F)F)s1`, -11.5% (inactive).

Regarding `COCCCn1c(C)nc2c(c1=O)c1nc3ccccc3nc1n2CCc1ccccc1`, the inhibition was 4.1% (inactive).

For `CC1CCCCN1C(=O)C12CCC(C)(/C(=N/O)C1)C2(C)C` (configuration not stated), the inhibition was -9.3% (inactive). The result for `CCOC(=O)C1=C(N)c2ccccc2CC1C(C)C` (configuration not stated) reads 7% (inactive); that for `COc1cc(C2C(C#N)=C(N)Oc3cc(C)n(CCN4CCOCC4)c(=O)c32)cc(OC)c1OC` (configuration not stated), -2.9% (inactive). On to `COc1cccc(C2C(C#N)=C(N)Oc3cc(C)[nH]c(=O)c32)c1OC` (configuration not stated), for which the inhibition is 7.3% (inactive). On to `COc1ccc(-c2cc3nc4n(c(=O)c3s2)CCOC4)cc1`, for which the inhibition was 4.7% (inactive).

In the case of `COc1cc(NC(=O)NC(C)(C(F)(F)F)C(F)(F)F)cc(OC)c1OC`, the inhibition was -6.8% (inactive). Consider `OCCOCCNc1ncnc2c1cnn2-c1ccc(Cl)cc1`, for which the inhibition was 3.8% (inactive). The result for `CN1CCN(c2c3c(c(C#N)c4nc5ccccc5n24)CCCC3)CC1` reads 4.7% (inactive); that for `CCOC(=O)C1Cc2c([nH]c3ccccc23)C(C)N1` (configuration not stated), -10.3% (inactive). The result for `Cc1cc(NC(CC(C)C)C(=O)O)nc(Cc2ccccc2)n1` (configuration not stated) reads 0.4% (inactive); that for `CC1(C2(O)CC(c3ccccc3)ON2)CCCCC1` (configuration not stated), 13.9% (inactive). The result for `CC1CN(C2CCN(S(=O)(=O)c3ccccc3)CC2)CC(C)O1` (configuration not stated) reads 7.8% (inactive). `C(=N\n1cnnc1)/c1ccccn1`: the inhibition was -0.2% (inactive). The result for `CCOC(=O)CC(=O)CSc1nc(N)c(C#N)c(-c2ccc(Cl)cc2)c1C#N` reads 9.6% (inactive). The result for `Cc1cc(-c2cc(-c3ccc(Cl)cc3)nc(N)c2C#N)co1` reads 7.7% (inactive).

Regarding `CC(=O)c1c(OCC(=O)O)ccc2c(C)cc(=O)oc12`, the inhibition is 6.9% (inactive). The result for `c1ccc(CN2CCN(c3ncnc4c3[nH]c3ccccc34)CC2)cc1` reads 28.5% (inactive); that for `c1ccc2c(c1)[nH]c1c(N3CCSCC3)ncnc12`, 29.6% (inactive). The result for `Cc1cc(=O)oc(C)c1C(=O)N1CCN(C)CC1` reads -1% (inactive); that for `CN(C)CCCN1C(=O)C(O)=C(C(=O)c2cc3ccccc3o2)C1c1ccccc1` (configuration not stated), 0% (inactive); that for `Nc1ccc2oc3ncccc3c(=O)c2c1`, -1.7% (inactive). For `CC(C)Oc1ccc(/C(O)=C2/C(=O)C(=O)N(CCN(C)C)C2c2ccco2)cc1` (configuration not stated), the inhibition was 5.7% (inactive). The result for `Cc1ccc2[nH]c3c(N4CCN(Cc5ccc6c(c5)OCO6)CC4)ncnc3c2c1` reads 18.7% (inactive).

As for `COc1cccc(N2CCN(c3ncnc4c3[nH]c3ccccc34)CC2C)c1` (configuration not stated), the inhibition was 22.3% (inactive).

Take `COc1ccc2[nH]c3c(N4CCN(Cc5ccc6c(c5)OCO6)CC4)ncnc3c2c1`: the inhibition is -0.5% (inactive). The result for `Fc1ccc2[nH]c3c(N4CCN(c5ccccc5)CC4)ncnc3c2c1` reads 28.7% (inactive); that for `N#CCCSCc1ccc(OCC(=O)O)cc1`, -5.7% (inactive); that for `CCn1cc(C(=O)NCc2ccco2)c(=O)c2cc(F)c(N3CCN(C(=O)c4ccco4)CC3)cc21`, 7.2% (inactive).

As for `Cc1cc(C)n(C(=O)CNC(=O)c2cccs2)n1`, the inhibition was 2.3% (inactive). `CCc1ccccc1NC(=O)CSC1=C(C#N)C(c2ccc(O)c(OC)c2)C2=C(CCCC2=O)N1` (configuration not stated): the inhibition was -3.3% (inactive). As for `N#CC1=C(SCc2ccccc2)NC2=C(C(=O)CCC2)C1c1ccc2c(c1)OCO2` (configuration not stated), the inhibition was 13.1% (inactive). With `Cc1ccc(NC(=O)CSC2=C(C#N)C(c3ccco3)C3=C(CCCC3=O)N2)cc1` (configuration not stated) the figure was 6.6% (inactive); with `COc1ccccc1NC(=O)C1=C(C)NC(SCC(=O)c2ccc(C)cc2)=C(C#N)C1c1ccco1` (configuration not stated), -6.6% (inactive). Turning to `CCN(CC)C(=O)CSC1=C(C#N)C(c2ccco2)C(C(=O)OCCOC)=C(C)N1` (configuration not stated), the inhibition was -2.1% (inactive).

With `CCc1ccc(NC(=O)CSC2=C(C#N)C(c3ccco3)C3=C(CCCC3=O)N2)cc1` (configuration not stated), the inhibition is 3.5% (inactive). Take `COCCOC(=O)C1=C(C)NC(SCC(=O)NC(C)(C)C)=C(C#N)C1c1ccco1` (configuration not stated): the inhibition is 9.1% (inactive). With `CCCCc1ccc(NC(=O)CSC2=C(C#N)C(c3ccco3)C3=C(CCCC3=O)N2)cc1` (configuration not stated) the figure was -2.5% (inactive).

These data come from PubChem BioAssay AID364 (The Scripps Research Institute Molecular Screening Center, 2006).
